Source: PubChem BioAssay (NCATS)
Inconclusive results are not listed. The source made the active and inactive calls. The call rests on the fitted dose curve; in most records, active means well fitted curve in the direction sought with a large enough effect; inconclusive means small, poorly fitted or top-dose-only effect, or another doubt; inactive means no such curve, though single readings can be large; an effect the other way counts as inactive or inconclusive.

Legend:
[1] = NS1 protein of Zika virus - qHTS assay to identify small molecule inhibitors in human HEK 293 cells (AID 1347053); further: series mostly up to about 46 µM; nearly all actives have a fitted effect of over 55% in size
Method in brief: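 TR-FRET signal from two anti-ZIKV NS1 antibodies quantified NS1 in HEK 293 cells 24 h after MR766 infection at MOI = 0.5; compounds were added 1 h before virus. Uninfected cells and infected cells defined the NS1 normalization range.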

[2] = qHTS of pediatric cancer cell lines to identify multiple opportunities for drug repurposing: Primary screen for TC32 cells (AID 1347089); further: nearly all actives have a fitted effect of over 60% in size
Method in brief: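 Luminescent ATP read-out (CellTiter-Glo) of metabolically active TC32 cells after 48 h exposure. Concentration-response curves came from 11-point (MIPE, 0.78 nM–46 µM) or 8-point (NPC, 0.59 nM–46 µM) primary titrations; follow-up used 11 points.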

[3] = qHTS of pediatric cancer cell lines to identify multiple opportunities for drug repurposing: Primary screen for DAOY cells (AID 1347090); further: series mostly up to about 46 µM; nearly all actives have a fitted effect of over 55% in size
Method in brief: (§1)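 Eight- or eleven-point concentration series, 48 h treatment at 37 degrees C in growth media; readout CellTiter-Glo luminescence. Potency and efficacy were taken from the concentration-response curves.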

[4] = qHTS of pediatric cancer cell lines to identify multiple opportunities for drug repurposing: Primary screen for SJ-GBM2 cells (AID 1347091)
Method in brief: as §1

[5] = qHTS of pediatric cancer cell lines to identify multiple opportunities for drug repurposing: Primary screen for SK-N-MC cells (AID 1347093); further: series mostly up to about 46 µM
Method in brief: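 Metabolically active cells were quantified by ATP-dependent luminescence (CellTiter-Glo, 15 min at room temperature) following 48 h treatment. Cells had been plated at 500-1,000 per well and settled for 5 h beforehand.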

[6] = qHTS of pediatric cancer cell lines to identify multiple opportunities for drug repurposing: Primary screen for BT-37 cells (AID 1347094); further: series mostly up to about 57 µM
Method in brief: (§2)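 Following a 5-hour attachment period, cells at 500-1,000/well received compounds and were cultured for 48 hours. CellTiter-Glo was added and luminescence read to estimate viable, metabolically active cells.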

[7] = qHTS of pediatric cancer cell lines to identify multiple opportunities for drug repurposing: Primary screen for NB-EBc1 cells (AID 1347095)
Method in brief: as §2

[8] = qHTS of pediatric cancer cell lines to identify multiple opportunities for drug repurposing: Primary screen for U-2 OS cells (AID 1347096); further: nearly all actives have a fitted effect of over 50% in size
Method in brief: (§3)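 Cells (500-1,000/well) in growth media were settled 5 h at 37 degrees C, then given compounds for 48 h. Viability was read as CellTiter-Glo luminescence. Primary runs used MIPE at 11 points (0.78 nM-46 µM) and NPC at 8 points (0.59 nM-46 µM); follow-ups used 11 points.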

[9] = qHTS of pediatric cancer cell lines to identify multiple opportunities for drug repurposing: Primary screen for Saos-2 cells (AID 1347097); further: nearly all actives have a fitted effect of over 40% in size
Method in brief: as §2

[10] = qHTS of pediatric cancer cell lines to identify multiple opportunities for drug repurposing: Primary screen for SK-N-SH cells (AID 1347098);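 further: DMSO served as neutral control and bortezomib at 2.3 µM as positive control; nearly all actives have a fitted effect of over 65% in size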
Method in brief: (§4)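 Cells (500-1,000/well) rested 5 h, then received compounds for 48 h; metabolically active cells were measured by CellTiter-Glo luminescence. Final concentrations spanned up to 46 µM (MIPE, 11-point) or 0.59 nM-46 µM (NPC, 8-point) in primary screens, 11-point in follow-ups.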

[11] = qHTS of pediatric cancer cell lines to identify multiple opportunities for drug repurposing: Primary screen for LAN-5 cells (AID 1347100)
Method in brief: as §3

[12] = qHTS of pediatric cancer cell lines to identify multiple opportunities for drug repurposing: Primary screen for BT-12 cells (AID 1347101); further: nearly all actives have a fitted effect of over 25% in size
Method in brief: as §4

[13] = qHTS of pediatric cancer cell lines to identify multiple opportunities for drug repurposing: Primary screen for Rh18 cells (AID 1347102); further: nearly all actives have a fitted effect of over 65% in size
Method in brief: as §3

[14] = qHTS of pediatric cancer cell lines to identify multiple opportunities for drug repurposing: Primary screen for OHS-50 cells (AID 1347103); further: nearly all actives have a fitted effect of over 40% in size
Method in brief: as §4

[15] = qHTS of pediatric cancer cell lines to identify multiple opportunities for drug repurposing: Primary screen for RD cells (AID 1347104); further: nearly all actives have a fitted effect of over 55% in size
Method in brief: as §2

[16] = qHTS of pediatric cancer cell lines to identify multiple opportunities for drug repurposing: Primary screen for MG 63 (6-TG R) cells (AID 1347105); further: nearly all actives have a fitted effect of over 50% in size
Method in brief: as §2

[17] = qHTS of pediatric cancer cell lines to identify multiple opportunities for drug repurposing: Primary screen for control Hh wild type fibroblast cells (AID 1347106);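 further: series mostly up to about 46 µM; a drop in luminescence marks cytotoxicity and a rise apparent proliferation; nearly all actives have a fitted effect of over 55% in size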
Method in brief: as §3

[18] = qHTS of pediatric cancer cell lines to identify multiple opportunities for drug repurposing: Primary screen for Rh30 cells (AID 1347107); further: series mostly up to about 46 µM; nearly all actives have a fitted effect of over 75% in size
Method in brief: as §3

[19] = qHTS of pediatric cancer cell lines to identify multiple opportunities for drug repurposing: Primary screen for NB1643 cells (AID 1347099); further: nearly all actives have a fitted effect of over 50% in size
Method in brief: as §2

[20] = qHTS of pediatric cancer cell lines to identify multiple opportunities for drug repurposing: Primary screen for A673 cells (AID 1347092); further: nearly all actives have a fitted effect of over 45% in size
Method in brief: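 Cell viability of A673 measured by CellTiter-Glo ATP luminescence after 48 hours compound exposure. Dilution series spanned 0.78 nM to 46 µM (MIPE, 11-point) or 0.59 nM to 46 µM (NPC, 8-point); bortezomib 2.3 uM positive control.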

Measured: Potency

c1ccc2[nH]ccc2c1
not listed: [19] | [20]
inactive: all other assays above

O=C(NCN1CCOCC1)c1cnccn1
not listed: [20]
inactive: all other assays above

OC[C@@H](O)[C@@H](O)[C@H](O)[C@H](O)CO
not listed: [5] | [8] | [9] | [14] | [19] | [20]
inactive: all other assays above

O=C(CN1CCNCC1)NC1CCCCC1
not listed: [9] | [16] | [20]
inactive: all other assays above

C=CCN1C[C@H](C(=O)N(CCCN(C)C)C(=O)NCC)C[C@@H]2c3cccc4[nH]cc(c34)C[C@H]21
not listed: [20]
inactive: all other assays above

OCCN1C[C@H](O)[C@@H](O)[C@H](O)[C@H]1CO
not listed: [6] | [8] | [20]
inactive: all other assays above

CC(C)c1cc2c(cc1S(=O)(=O)O)[C@@]1(C)CCC[C@@](C)(C(=O)O)[C@@H]1CC2
not listed: [10] | [20]
inactive: all other assays above

O=C(O)CCCc1ccccc1
not listed: [2]
inactive: all other assays above

CO[C@@]1(NC(=O)C(C(=O)O)c2ccc(O)cc2)C(=O)N2C(C(=O)O)=C(CSc3nnnn3C)CO[C@@H]21 (stereo partly specified)
not listed: [16] | [20]
inactive: all other assays above

COc1ccc(O)cc1
not listed: [2] | [6] | [8] | [9]
inactive: all other assays above

CC[N+](CC)(CC(=O)Nc1c(C)cccc1C)Cc1ccccc1
not listed: [2] | [7] | [9] | [14]
inactive: all other assays above

NC(=O)NC1NC(=O)NC1=O (stereo unspecified)
not listed: [2] | [7] | [16] | [20]
inactive: all other assays above

C[N+]1(C)CCCC(OC(=O)C(O)(c2ccccc2)c2ccccc2)C1 (stereo unspecified)
not listed: [2]
inactive: all other assays above

C[N+](C)(C)CC(O)CC(=O)[O-] (stereo unspecified)
not listed: [2] | [9]
inactive: all other assays above

CC(=O)OC[C@H]1O[C@@](COC(C)=O)(O[C@H]2O[C@H](COC(C)=O)[C@@H](OC(C)=O)[C@H](OC(C)=O)[C@H]2OC(C)=O)[C@@H](OC(C)=O)[C@@H]1OC(C)=O
not listed: [2] | [14] | [17]
inactive: all other assays above

Cc1ccsc1/C=C/C1=NCCCN1C
not listed: [2] | [7] | [20]
inactive: all other assays above

Cc1cccc(Nc2ccccc2C(=O)O)c1C
not listed: [2] | [5] | [9] | [14]
inactive: all other assays above

C[C@@H]1O[C@@H](OC[C@H]2O[C@@H](Oc3c(-c4ccc(O)c(O)c4)oc4cc(O)cc(O)c4c3=O)[C@H](O)[C@@H](O)[C@@H]2O)[C@H](O)[C@H](O)[C@H]1O
not listed: [2] | [6] | [7]
inactive: all other assays above

COc1ccc(C(=O)NCc2ccc(OCCN(C)C)cc2)cc1OC
not listed: [2] | [6] | [10]
inactive: all other assays above

CC(=O)N[C@@H](CC(C)C)C(=O)O
not listed: [2] | [16] | [20]
inactive: all other assays above

Cc1ccc2c(c1)c1c3n2CCNC3CCC1 (stereo unspecified)
not listed: [2] | [6] | [7] | [14]
inactive: all other assays above

Cn1c(=O)c2c(ncn2CCO)n(C)c1=O
not listed: [2] | [5] | [6] | [20]
inactive: all other assays above

CCOC(=O)[C@H](CCc1ccccc1)N[C@@H](C)C(=O)N1CCC[C@H]1C(=O)O
not listed: [2] | [6] | [12] | [16]
inactive: all other assays above

Cc1ccsc1C(=CCCN1CCC[C@@H](C(=O)O)C1)c1sccc1C
not listed: [2] | [20]
inactive: all other assays above
